This passage reports inhibition results from ChEMBL document CHEMBL1961873, “Compounds: GSK PKIS; Assays: Nanosyn kinase panel” (2012).

The structures appear in SMILES notation.

The target of assay [1] is Protein kinase C gamma type (Homo sapiens) (UniProt P05129). The note with it: at 1 µM.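 Also: each value is an averaged percent inhibition of the enzyme.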
Assay [2] concerns the target T1, Protein kinase C iota type (Homo sapiens) (UniProt P41743).
T1 sequence (whole entry): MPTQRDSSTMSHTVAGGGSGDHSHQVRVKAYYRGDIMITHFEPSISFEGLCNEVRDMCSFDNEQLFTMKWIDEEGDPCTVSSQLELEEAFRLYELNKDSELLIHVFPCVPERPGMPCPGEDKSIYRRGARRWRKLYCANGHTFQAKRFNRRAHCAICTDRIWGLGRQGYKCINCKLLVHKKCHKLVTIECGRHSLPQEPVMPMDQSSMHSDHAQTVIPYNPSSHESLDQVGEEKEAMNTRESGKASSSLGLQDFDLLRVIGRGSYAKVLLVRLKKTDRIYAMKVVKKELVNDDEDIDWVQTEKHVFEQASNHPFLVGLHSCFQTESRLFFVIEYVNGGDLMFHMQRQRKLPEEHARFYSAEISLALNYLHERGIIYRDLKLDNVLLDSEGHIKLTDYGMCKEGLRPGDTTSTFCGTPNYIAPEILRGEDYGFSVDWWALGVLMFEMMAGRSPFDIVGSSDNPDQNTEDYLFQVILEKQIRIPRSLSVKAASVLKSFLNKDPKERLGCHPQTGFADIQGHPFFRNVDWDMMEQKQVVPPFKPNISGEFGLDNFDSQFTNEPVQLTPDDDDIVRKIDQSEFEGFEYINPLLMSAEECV
The note with it: at 0.1 µM.

Assay [3] addresses T1, Protein kinase C iota type (Homo sapiens). Conditions: at 1 µM.
Assay [4] deals with Protein kinase C theta type (Homo sapiens) (UniProt Q04759). Conditions: at 0.1 µM.
Assay [5] shares this target. The note with it: at 1 µM.
For assay [6], the target named is Protein kinase C beta type (Homo sapiens) (UniProt P05771). Conditions: at 0.1 µM.
Assay [7] has the same target. The note with it: at 1 µM.
In assay [8] the target is T2, Serine/threonine-protein kinase D1 (Homo sapiens) (UniProt Q15139).
T2 sequence (whole entry): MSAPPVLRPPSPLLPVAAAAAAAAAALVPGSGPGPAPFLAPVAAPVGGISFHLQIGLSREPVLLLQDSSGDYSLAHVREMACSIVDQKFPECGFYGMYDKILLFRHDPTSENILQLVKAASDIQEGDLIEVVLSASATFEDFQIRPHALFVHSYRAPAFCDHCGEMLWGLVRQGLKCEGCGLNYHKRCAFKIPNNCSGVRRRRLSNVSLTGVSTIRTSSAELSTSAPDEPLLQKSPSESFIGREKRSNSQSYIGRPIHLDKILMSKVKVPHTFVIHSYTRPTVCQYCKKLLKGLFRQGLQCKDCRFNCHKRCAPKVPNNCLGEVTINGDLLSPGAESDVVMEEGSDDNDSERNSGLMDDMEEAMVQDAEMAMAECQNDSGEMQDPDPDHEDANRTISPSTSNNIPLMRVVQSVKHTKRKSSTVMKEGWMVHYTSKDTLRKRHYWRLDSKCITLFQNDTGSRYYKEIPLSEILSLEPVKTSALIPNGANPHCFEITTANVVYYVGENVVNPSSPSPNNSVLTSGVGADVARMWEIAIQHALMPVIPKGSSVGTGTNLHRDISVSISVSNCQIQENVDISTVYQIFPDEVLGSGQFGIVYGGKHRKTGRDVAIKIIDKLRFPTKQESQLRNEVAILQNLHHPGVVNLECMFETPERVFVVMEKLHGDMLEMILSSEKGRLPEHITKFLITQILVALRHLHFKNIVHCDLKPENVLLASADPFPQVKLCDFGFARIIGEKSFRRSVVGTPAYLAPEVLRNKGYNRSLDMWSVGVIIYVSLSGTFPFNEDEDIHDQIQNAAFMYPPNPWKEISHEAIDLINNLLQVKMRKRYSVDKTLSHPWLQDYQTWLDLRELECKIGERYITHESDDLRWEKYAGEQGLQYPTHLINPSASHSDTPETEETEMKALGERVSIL
Conditions: at 0.1 µM.

Assay [9] deals with T2, Serine/threonine-protein kinase D1 (Homo sapiens). The note with it: at 1 µM.
The target in assay [10] is T3, Serine/threonine-protein kinase D2 (Homo sapiens) (UniProt Q9BZL6).
T3 sequence (whole entry): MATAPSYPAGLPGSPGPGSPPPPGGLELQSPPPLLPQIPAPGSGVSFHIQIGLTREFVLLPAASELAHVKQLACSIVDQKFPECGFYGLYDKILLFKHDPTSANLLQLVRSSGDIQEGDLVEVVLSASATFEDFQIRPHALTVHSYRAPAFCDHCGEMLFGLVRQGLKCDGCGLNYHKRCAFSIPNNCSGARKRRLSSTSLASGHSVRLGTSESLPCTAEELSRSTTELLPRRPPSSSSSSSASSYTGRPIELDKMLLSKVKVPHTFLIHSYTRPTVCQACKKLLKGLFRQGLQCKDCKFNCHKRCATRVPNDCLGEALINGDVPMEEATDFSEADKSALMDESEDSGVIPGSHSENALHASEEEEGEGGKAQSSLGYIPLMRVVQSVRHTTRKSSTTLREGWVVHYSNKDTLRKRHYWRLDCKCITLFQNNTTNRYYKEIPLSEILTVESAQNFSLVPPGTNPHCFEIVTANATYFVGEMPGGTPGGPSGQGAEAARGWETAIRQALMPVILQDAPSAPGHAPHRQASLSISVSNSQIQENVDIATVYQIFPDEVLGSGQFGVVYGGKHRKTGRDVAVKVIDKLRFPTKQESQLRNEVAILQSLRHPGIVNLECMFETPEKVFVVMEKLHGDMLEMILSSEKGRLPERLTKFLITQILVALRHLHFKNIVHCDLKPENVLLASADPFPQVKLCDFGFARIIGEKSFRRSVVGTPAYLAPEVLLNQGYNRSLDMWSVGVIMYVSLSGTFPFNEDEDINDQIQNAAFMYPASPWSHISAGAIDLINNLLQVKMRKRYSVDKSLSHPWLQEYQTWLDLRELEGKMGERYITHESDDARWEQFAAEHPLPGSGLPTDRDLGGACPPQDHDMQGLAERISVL
The note with it: at 0.1 µM.

In assay [11] the target is T3, Serine/threonine-protein kinase D2 (Homo sapiens). The note with it: at 1 µM.
Assay [12] has as its target T4, Serine/threonine-protein kinase D3 (Homo sapiens) (UniProt O94806).
T4 sequence (whole entry): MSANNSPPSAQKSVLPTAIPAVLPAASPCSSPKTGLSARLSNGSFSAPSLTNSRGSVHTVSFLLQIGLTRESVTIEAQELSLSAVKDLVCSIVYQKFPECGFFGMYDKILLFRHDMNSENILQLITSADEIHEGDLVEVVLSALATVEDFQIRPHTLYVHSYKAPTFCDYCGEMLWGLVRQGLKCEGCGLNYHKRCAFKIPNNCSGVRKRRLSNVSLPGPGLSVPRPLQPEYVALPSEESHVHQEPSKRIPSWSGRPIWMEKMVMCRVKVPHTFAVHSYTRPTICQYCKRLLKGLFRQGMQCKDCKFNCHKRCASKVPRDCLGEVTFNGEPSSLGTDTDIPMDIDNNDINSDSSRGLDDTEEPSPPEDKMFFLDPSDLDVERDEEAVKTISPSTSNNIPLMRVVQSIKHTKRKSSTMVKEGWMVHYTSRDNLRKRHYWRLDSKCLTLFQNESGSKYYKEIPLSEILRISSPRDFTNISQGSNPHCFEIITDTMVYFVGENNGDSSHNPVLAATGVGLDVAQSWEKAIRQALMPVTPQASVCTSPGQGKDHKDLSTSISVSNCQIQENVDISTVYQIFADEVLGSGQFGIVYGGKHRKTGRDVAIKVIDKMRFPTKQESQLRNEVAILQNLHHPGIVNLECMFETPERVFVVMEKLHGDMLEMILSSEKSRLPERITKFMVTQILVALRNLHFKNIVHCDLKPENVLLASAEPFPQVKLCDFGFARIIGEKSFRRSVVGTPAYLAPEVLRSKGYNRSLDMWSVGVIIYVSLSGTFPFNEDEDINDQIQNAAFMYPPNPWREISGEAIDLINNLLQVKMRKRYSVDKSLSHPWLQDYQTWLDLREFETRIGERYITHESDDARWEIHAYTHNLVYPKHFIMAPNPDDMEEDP
Conditions: at 0.1 µM.

Assay [13] addresses T4, Serine/threonine-protein kinase D3 (Homo sapiens). The note with it: at 1 µM.
For assay [14], the target named is T5, cGMP-dependent protein kinase 1 (Homo sapiens) (UniProt Q13976).
T5 sequence (whole entry): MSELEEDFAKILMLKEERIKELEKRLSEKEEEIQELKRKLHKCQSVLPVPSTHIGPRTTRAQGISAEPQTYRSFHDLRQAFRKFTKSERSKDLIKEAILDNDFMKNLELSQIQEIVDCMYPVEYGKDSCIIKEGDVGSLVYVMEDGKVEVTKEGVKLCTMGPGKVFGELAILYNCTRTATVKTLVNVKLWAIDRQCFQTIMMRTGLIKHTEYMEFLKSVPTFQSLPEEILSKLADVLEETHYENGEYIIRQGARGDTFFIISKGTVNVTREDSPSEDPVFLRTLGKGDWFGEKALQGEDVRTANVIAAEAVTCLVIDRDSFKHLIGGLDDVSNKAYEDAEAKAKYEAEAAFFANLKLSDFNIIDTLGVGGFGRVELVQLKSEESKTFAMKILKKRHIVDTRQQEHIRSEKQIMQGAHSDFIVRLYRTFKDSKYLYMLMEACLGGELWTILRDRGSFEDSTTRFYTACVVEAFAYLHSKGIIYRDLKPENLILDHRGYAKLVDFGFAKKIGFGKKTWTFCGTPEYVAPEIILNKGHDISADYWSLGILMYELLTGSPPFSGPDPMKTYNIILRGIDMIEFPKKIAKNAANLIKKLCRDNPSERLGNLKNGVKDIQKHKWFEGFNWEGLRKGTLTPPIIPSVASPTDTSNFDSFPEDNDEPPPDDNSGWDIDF
Conditions: at 0.1 µM.

Assay [15] concerns the target T5, cGMP-dependent protein kinase 1 (Homo sapiens). The note with it: at 1 µM.
For assay [16], the target named is T6, cGMP-dependent protein kinase 2 (Homo sapiens) (UniProt Q13237).
T6 sequence (whole entry): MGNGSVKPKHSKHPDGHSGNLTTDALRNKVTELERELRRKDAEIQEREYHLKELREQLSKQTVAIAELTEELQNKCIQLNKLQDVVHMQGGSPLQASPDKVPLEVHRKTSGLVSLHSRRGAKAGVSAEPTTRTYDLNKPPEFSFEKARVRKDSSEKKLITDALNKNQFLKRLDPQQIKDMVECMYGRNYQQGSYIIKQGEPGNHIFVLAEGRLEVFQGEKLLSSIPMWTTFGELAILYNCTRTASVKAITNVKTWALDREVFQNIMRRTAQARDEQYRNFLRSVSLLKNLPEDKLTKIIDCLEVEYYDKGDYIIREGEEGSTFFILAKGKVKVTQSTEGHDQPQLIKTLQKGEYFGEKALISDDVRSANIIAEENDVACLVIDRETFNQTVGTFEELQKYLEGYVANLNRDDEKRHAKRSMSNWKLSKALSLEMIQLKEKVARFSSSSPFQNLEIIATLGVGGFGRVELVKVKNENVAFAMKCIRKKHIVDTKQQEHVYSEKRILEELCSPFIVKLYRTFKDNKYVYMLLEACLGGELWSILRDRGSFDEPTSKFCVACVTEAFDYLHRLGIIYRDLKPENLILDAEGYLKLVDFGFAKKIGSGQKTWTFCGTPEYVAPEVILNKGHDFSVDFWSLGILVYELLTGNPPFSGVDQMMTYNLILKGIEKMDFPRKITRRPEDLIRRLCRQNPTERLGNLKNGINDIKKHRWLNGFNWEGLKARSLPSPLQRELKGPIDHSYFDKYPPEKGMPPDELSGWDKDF
Conditions: at 0.1 µM.

In assay [17] the target is T6, cGMP-dependent protein kinase 2 (Homo sapiens). The note with it: at 1 µM.
In assay [18] the target is T7, cAMP-dependent protein kinase catalytic subunit PRKX (Homo sapiens) (UniProt P51817).
T7 sequence (whole entry): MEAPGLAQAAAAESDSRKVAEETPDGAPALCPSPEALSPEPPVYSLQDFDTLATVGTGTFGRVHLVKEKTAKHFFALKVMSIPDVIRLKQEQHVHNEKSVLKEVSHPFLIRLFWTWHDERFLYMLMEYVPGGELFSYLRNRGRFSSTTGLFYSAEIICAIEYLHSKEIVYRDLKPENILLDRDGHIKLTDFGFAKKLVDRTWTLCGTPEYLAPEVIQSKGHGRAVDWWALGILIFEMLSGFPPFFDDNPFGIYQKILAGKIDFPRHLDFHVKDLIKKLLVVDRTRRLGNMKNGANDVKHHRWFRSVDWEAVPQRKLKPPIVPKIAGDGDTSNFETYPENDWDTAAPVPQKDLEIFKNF
The note with it: at 0.1 µM.

The target in assay [19] is T7, cAMP-dependent protein kinase catalytic subunit PRKX (Homo sapiens). The note with it: at 1 µM.
In assay [20] the target is Rho-associated protein kinase 1 (Homo sapiens) (UniProt Q13464). Conditions: at 0.1 µM.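 Also: values are mean percent inhibition of ROCK1.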
Sequence of Rho-associated protein kinase 1 (Homo sapiens) (Q13464 2-1354 limits assumed): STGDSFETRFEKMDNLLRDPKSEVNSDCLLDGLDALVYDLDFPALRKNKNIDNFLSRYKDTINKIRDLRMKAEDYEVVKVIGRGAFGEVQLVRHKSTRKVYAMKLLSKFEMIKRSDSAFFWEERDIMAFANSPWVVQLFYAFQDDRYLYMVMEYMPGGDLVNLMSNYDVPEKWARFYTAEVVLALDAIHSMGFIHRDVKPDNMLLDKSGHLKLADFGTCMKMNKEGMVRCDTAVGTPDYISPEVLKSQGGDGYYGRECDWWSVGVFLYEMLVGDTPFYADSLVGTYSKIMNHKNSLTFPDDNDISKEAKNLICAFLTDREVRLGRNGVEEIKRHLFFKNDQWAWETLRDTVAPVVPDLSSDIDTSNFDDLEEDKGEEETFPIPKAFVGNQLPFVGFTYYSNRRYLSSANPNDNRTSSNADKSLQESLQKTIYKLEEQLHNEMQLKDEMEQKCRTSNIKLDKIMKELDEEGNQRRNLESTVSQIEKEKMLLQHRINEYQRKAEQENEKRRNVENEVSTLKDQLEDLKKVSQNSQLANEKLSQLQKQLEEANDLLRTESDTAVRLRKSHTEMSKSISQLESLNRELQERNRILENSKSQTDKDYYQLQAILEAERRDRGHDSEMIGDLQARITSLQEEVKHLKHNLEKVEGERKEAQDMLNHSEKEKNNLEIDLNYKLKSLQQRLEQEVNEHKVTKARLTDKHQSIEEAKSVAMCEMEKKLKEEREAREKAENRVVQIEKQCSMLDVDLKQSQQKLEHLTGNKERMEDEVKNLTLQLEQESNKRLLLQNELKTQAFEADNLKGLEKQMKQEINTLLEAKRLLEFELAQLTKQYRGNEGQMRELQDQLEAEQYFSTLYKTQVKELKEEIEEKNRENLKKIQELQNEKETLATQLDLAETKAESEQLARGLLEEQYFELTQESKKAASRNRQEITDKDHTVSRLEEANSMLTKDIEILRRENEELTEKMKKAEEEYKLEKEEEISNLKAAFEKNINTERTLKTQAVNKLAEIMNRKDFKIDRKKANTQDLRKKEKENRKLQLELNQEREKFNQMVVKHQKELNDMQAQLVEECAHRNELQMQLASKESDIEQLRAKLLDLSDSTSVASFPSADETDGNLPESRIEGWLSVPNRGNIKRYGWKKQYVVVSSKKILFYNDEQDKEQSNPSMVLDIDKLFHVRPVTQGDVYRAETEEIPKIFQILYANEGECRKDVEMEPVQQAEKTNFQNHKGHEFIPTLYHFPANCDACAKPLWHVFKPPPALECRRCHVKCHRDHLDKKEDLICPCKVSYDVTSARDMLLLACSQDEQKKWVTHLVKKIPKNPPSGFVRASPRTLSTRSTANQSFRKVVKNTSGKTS

Sequence of Protein kinase C theta type (Homo sapiens) (Q04759 whole entry, looked up): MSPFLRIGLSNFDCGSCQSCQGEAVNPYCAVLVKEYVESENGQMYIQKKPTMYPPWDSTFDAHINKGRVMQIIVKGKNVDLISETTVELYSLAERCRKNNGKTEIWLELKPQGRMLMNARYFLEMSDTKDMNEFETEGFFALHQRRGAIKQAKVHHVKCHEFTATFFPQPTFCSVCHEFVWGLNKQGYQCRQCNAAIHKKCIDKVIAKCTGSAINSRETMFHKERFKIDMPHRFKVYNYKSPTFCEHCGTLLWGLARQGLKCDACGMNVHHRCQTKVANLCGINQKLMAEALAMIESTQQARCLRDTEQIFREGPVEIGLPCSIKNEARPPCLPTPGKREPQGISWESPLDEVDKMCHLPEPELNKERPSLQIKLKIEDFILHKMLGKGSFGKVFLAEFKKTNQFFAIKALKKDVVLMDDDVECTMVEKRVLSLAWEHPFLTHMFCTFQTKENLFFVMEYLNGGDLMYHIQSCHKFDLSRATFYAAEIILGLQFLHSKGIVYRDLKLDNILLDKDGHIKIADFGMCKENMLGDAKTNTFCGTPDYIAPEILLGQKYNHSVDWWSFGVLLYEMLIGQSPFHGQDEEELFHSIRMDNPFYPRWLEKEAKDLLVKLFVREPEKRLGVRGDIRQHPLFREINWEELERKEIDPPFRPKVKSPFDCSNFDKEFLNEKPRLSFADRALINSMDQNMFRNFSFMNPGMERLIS
Sequence of Protein kinase C beta type (Homo sapiens) (P05771 2-671 limits assumed): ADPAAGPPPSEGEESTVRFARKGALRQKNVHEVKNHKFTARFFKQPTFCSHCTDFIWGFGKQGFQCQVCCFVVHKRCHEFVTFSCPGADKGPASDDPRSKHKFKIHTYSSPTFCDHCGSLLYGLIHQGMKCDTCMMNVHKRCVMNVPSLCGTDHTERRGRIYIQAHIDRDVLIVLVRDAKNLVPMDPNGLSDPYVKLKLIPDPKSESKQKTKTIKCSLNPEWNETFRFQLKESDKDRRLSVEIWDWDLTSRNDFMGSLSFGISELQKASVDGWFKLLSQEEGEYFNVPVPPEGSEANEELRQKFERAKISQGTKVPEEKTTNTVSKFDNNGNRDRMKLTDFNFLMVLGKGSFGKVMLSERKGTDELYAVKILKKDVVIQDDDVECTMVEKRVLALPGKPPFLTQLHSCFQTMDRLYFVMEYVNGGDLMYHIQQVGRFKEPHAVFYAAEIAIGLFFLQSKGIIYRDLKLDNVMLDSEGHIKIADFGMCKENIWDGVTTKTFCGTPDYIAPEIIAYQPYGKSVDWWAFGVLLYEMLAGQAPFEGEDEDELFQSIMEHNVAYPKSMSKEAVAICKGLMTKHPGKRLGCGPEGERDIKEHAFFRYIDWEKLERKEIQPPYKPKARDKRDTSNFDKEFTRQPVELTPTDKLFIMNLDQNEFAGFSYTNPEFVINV

On to `CCn1c(-c2nonc2N)nc2c(C#CC(C)(C)O)nc(O[C@@H](CN)c3ccccc3)cc21`, for which the inhibition (usually the relative decrease from the control value, in per cent) in assay [1] amounted to 81.1%; in [2] it was 3.68%; in [3] it was 26.4%; in assay [4], 73.5%; in assay [5] it was 84.8%; in assay [6] it was 49.2%. In addition, the inhibition in [7] is 80.5%; in [8], 8.23%; in assay [9], 61.6%; in assay [10] it was 9.02%; in assay [11] it was 66.3%; in [12], 10.9%. Moreover, the inhibition came to 64.3% in [13]; 68.7% in [14]; 81.1% in assay [15]; 67.9% in assay [16]; 84.4% in assay [17]; 82.3% in [18]. For the same compound, the figures for the inhibition in [19] and in [20] were 88.2% and 9.16%, respectively.

As to `Cc1cc(-c2ccco2)cc(C)c1/C=C/c1cncc(-c2nn[nH]n2)c1`, the inhibition in [1] is 1.85%; in assay [2] it was 0.32%; in assay [3] it was -0.83%; in [4], 0.29%; in [5], -0.04%; in assay [6], -0.04%. The inhibition in assay [7] is -0.06%; in [8] it was 0.58%; in assay [9], 2.09%; in [10], 0.97%; in assay [11] it was 2.37%; in [12] it was 2.09%. The inhibition is 1.22% in assay [13]; -0.2% in [14]; -0.46% in assay [15]; 0.23% in assay [16]; -1.21% in assay [17]; 0.69% in assay [18]. Besides, the inhibition is -0.08% in assay [19] and 0.84% in assay [20].
